Results: the supplement of paper PMC10849652
The full data set covers some 7,900 targets. This sample favours those with a hit. About 0.6% of all pairs of compound and target were hits. Values without a mark were called inactive.

Experiments:
Assay in all cases: log2 fold change, soluble protein after heating vs DMSO (PISA); higher = thermal stabilisation; K562 cells, 10 uM, 30 min; active = over 0.2 and 3.5 SD of the protein, either way, in both replicates (recomputed)
[1] = compound: CS(=O)(=O)c1ccc(-c2cnc(N)c(C(=O)Nc3ccccc3)n2)cc1
Method in brief: (§1)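 K562 cells at 2×10^6 cells/mL were treated with 10 μM compound for 30 min. Aliquots were heated for 3 min across 48°C-58°C, pooled, and extracted in PBS with 0.5% NP-40 at 4°C; soluble protein was the supernatant after 21,000xg for 90 min. Soluble protein was quantified by TMTpro 16plex LC-MS/MS with channel sums equalised, and reported as log2 fold change in thermal stability against DMSO controls, with values from duplicates.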

crizotinib = compound: C[C@@H](Oc1cc(-c2cnn(C3CCNCC3)c2)cnc1N)c1c(Cl)ccc(F)c1Cl [crizotinib]
Method in brief: as §1

[2] = compound: C[C@@H]1COCCN1C2=NC(=NC(=C2)C3(CC3)S(=O)(=O)C)C4=C5C=CNC5=CC=C4
Method in brief: as §1

[3] = compound: C[C@H](C1=CC=C(C=C1)C(=O)NC2=C3C=CNC3=NC=C2)N
Method in brief: as §1

duvelisib = compound: C[C@H](Nc1ncnc2nc[nH]c12)c1cc2cccc(Cl)c2c(=O)n1-c1ccccc1 [duvelisib]
Method in brief: as §1

gandotinib = compound: Cc1cc(Nc2cc(CN3CCOCC3)c3nc(C)c(Cc4ccc(Cl)cc4F)n3n2)n[nH]1 [gandotinib]
Method in brief: as §1

tozasertib = compound: Cc1cc(Nc2cc(N3CCN(C)CC3)nc(Sc3ccc(NC(=O)C4CC4)cc3)n2)n[nH]1 [tozasertib]
Method in brief: as §1

[4] = compound: Cc1cc(SCc2sc(-c3ccc(C(F)(F)F)cc3)nc2C)ccc1OCC(=O)O
Method in brief: as §1

doramapimod = compound: Cc1ccc(-n2nc(C(C)(C)C)cc2NC(=O)Nc2ccc(OCCN3CCOCC3)c3ccccc23)cc1 [doramapimod]
Method in brief: as §1

ispinesib = compound: Cc1ccc(C(=O)N(CCCN)[C@@H](c2nc3cc(Cl)ccc3c(=O)n2Cc2ccccc2)C(C)C)cc1 [ispinesib]
Method in brief: as §1

Sequence of UniProt Q9Y4E8 (Q9Y4E8 whole entry, looked up): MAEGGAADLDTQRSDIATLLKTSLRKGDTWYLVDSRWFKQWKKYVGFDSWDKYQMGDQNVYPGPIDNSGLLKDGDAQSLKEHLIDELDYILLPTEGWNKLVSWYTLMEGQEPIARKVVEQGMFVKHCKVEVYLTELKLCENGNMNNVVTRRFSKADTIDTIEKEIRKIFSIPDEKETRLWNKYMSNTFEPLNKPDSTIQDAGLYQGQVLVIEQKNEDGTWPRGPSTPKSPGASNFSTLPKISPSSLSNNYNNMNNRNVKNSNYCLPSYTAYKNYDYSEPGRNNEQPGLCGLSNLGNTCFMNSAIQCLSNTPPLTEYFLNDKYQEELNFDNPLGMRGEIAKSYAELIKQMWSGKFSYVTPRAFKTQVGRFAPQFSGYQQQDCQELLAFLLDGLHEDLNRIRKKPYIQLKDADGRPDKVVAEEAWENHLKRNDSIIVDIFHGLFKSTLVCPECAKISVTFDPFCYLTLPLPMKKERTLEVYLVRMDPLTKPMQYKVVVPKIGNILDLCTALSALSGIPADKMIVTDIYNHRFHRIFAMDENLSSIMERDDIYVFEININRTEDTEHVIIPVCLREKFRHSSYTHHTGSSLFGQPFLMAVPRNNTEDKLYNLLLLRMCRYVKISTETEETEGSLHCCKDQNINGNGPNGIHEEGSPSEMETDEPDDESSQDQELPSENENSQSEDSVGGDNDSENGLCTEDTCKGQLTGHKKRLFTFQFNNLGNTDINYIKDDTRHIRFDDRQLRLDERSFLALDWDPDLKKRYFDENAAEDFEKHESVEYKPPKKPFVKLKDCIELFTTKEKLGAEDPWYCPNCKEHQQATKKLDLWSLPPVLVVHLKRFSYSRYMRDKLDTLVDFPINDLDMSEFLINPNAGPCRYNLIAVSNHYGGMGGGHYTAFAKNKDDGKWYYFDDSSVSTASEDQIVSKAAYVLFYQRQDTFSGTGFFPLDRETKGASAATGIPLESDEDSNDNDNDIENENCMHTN
Sequence of UniProt Q9NP79 (Q9NP79 whole entry, looked up): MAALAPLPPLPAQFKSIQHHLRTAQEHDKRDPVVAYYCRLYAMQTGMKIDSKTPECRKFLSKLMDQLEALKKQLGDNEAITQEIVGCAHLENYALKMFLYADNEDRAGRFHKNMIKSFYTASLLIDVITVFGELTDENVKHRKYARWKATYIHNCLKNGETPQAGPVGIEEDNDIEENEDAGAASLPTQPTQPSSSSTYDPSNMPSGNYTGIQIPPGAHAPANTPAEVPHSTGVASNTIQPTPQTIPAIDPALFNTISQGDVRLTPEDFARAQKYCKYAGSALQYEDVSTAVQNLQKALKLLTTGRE
Sequence of UniProt Q9H269 (Q9H269 whole entry, looked up): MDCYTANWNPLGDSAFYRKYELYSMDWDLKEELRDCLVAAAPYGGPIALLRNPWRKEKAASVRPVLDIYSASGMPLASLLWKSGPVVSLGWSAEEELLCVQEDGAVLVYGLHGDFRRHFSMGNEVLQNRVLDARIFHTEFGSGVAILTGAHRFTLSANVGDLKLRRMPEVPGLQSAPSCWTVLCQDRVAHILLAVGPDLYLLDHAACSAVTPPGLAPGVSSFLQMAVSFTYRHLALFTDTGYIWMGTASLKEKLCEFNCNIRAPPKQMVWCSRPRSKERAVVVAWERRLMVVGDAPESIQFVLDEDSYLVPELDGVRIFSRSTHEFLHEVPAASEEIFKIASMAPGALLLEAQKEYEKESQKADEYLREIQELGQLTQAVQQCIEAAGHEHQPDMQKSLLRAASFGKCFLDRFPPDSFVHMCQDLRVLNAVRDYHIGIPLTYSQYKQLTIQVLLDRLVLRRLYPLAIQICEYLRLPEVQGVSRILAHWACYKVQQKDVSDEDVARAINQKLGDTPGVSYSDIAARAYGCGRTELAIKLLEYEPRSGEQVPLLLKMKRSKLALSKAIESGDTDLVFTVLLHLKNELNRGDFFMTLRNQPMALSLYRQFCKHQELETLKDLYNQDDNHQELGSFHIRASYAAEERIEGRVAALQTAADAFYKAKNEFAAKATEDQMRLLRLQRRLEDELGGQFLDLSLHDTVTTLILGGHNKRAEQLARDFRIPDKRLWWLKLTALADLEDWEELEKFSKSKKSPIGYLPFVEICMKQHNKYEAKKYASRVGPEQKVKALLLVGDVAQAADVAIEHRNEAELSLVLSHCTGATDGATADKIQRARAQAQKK
Sequence of UniProt Q9UHP3 (Q9UHP3 whole entry, looked up): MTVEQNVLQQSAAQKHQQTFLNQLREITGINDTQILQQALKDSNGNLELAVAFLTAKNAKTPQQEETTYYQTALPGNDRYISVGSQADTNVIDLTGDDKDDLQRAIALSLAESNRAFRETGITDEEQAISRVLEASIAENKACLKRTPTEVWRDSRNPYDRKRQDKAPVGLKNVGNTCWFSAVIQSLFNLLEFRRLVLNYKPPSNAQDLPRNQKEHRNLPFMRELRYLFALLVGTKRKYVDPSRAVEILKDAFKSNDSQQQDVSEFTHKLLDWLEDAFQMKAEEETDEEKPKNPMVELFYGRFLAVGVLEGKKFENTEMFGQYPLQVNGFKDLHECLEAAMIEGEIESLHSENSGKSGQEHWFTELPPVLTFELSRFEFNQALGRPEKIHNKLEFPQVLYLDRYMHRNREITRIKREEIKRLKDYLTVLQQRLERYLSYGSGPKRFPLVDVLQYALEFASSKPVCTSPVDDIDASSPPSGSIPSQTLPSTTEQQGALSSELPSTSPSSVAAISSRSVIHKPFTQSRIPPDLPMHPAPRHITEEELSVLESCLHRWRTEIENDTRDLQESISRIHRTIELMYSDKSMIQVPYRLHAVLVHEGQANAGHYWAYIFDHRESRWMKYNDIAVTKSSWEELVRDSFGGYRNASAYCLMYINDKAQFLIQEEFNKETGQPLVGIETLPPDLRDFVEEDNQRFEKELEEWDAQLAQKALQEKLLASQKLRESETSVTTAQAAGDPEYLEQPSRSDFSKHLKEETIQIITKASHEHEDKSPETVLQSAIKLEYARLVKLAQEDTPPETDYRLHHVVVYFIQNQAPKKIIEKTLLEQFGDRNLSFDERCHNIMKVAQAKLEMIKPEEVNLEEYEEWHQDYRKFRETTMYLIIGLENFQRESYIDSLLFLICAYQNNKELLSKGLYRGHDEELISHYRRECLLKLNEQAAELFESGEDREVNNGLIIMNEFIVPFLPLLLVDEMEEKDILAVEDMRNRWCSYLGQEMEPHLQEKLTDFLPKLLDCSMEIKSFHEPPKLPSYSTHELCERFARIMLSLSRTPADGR
Sequence of UniProt Q8NCE0 (Q8NCE0 whole entry, looked up): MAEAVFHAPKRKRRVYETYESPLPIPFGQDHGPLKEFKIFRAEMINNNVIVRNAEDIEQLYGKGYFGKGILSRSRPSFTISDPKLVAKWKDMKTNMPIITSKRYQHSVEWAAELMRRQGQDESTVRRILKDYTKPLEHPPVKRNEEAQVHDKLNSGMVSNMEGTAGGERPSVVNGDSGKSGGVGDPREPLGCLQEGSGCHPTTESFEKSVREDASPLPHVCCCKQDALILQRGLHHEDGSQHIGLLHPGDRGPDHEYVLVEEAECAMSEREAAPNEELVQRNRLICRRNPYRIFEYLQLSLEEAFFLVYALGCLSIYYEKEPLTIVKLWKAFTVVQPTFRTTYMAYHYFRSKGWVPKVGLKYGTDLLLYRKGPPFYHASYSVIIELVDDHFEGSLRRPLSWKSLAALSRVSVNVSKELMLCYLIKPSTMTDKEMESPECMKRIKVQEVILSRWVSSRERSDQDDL
Sequence of UniProt Q14157 (Q14157 whole entry, looked up): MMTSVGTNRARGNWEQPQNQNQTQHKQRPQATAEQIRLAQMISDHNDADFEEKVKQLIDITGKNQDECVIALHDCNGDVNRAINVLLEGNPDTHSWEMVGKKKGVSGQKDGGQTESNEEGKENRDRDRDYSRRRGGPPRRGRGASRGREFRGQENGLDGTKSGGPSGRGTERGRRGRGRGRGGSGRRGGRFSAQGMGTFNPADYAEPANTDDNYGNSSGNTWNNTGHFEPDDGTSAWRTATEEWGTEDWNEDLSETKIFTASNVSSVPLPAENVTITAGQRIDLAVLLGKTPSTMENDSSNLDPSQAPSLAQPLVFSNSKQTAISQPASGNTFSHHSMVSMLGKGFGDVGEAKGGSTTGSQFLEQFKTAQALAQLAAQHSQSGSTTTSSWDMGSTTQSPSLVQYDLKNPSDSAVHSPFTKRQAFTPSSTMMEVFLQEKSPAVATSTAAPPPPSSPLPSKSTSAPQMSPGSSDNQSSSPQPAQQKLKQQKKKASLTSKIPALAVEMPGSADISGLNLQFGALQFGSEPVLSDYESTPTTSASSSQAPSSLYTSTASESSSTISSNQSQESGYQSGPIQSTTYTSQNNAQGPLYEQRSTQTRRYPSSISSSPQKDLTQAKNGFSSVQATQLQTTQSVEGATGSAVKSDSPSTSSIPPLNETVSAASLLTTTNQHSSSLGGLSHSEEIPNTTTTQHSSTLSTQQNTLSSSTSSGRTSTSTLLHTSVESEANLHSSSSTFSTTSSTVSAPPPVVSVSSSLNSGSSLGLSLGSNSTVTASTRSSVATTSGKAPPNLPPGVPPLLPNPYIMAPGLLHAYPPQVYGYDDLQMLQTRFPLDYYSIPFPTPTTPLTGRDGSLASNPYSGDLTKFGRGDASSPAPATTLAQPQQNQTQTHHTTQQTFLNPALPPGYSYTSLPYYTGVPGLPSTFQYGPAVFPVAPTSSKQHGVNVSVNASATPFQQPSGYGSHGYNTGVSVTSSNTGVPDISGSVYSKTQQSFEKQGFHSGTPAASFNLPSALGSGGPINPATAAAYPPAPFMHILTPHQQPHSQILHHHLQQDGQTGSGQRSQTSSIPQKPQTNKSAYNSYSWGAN
Sequence of UniProt Q9BUB7 (Q9BUB7 whole entry, looked up): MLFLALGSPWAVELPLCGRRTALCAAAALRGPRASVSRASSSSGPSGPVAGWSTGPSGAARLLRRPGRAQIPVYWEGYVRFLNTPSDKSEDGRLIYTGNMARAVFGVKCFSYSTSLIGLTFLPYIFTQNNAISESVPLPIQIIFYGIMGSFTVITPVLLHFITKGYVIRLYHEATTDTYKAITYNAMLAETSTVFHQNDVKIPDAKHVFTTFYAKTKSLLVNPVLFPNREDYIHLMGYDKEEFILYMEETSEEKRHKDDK

Row | Target | log2 fold change [1] | log2 fold change (crizotinib) | log2 fold change [2] | log2 fold change [3] | log2 fold change (duvelisib) | log2 fold change (gandotinib) | log2 fold change (tozasertib) | log2 fold change [4] | log2 fold change (doramapimod) | log2 fold change (ispinesib)
1 | WAPL isoform 3 (UniProt Q7Z5K2) | 0.052 | -0.23 | 0.18 | -0.142 | 0 | -0.199 | 0.052 | -0.006 | 0.017 | -0.026
2 | TOE1 (UniProt Q96GM8) | 0.013 | 0 | -0.221 | 0.211 | -0.01 | 0.219 | 0.041 | 0.066 | 0.065 | -0.021
3 | TMEM164 (UniProt Q5U3C3) | 0 | -0.036 | 0.139 | 0.05 | 0.601 (active) | -0.204 | 0.031 | 0.027 | 0.091 | 
4 | TTC38 (UniProt Q5R3I4) | -0.055 | -0.085 | -0.085 | -0.073 | -0.027 | -0.031 | 0 | 0.063 | 0.73 (active) | 0.06
5 | WASHC3 (UniProt Q9Y3C0) | -0.014 | -0.274 (active) | 0.096 | -0.039 | 0.012 | -0.041 | 0.021 | 0.014 | 0.048 | -0.4 (active)
6 | VPS16 (UniProt Q9H269) | 0.035 | -0.105 | -0.09 | 0.08 | 0.023 | -0.163 | 0.033 | 0.092 | 0.085 | -0.239
7 | USP15 (UniProt Q9Y4E8) | 0.04 | -0.041 | 0.05 | -0.009 | 0.01 | -0.043 | 0.056 | 0.063 | -0.045 | -0.036
8 | TMEM189-UBE2V1 (UniProt I3L0A0) | 0.063 | 0.022 | 0.051 | 0.051 | 0.042 | 0.007 | -0.009 | -0.034 | 0.021 | 0.071
9 | WASHC5 (UniProt Q12768) | -0.023 | -0.133 | -0.068 | 0.053 | -0.034 | -0.002 | -0.02 | 0.032 | 0.073 | -0.093
10 | VPS8 (UniProt Q8N3P4) | 0.024 | -0.12 | 0.016 | 0.127 | 0.038 | -0.097 | 0.065 | 0.083 | 0 | -0.154
11 | VPS28 (UniProt Q9UK41) | 0.01 | 0.051 | 0.063 | -0.091 | 0.044 | -0.055 | 0 | 0.096 | 0.035 | -0.041
12 | UTP3 (UniProt Q9NQZ2) | 0.015 | 0.061 | -0.494 | 0.363 | -0.133 | 0.17 | 0.017 | -0.04 | 0.099 | -0.144
13 | WNK1 isoform 7 (UniProt Q9H4A3) | 0.022 | -0.061 | -0.027 | 0.03 | -0.016 | -0.032 | 0.001 | -0.018 | 0.001 | -0.044
14 | VPS52 (UniProt Q8N1B4) | -0.001 | -0.102 | -0.031 | 0.058 | 0.033 | -0.122 | 0.022 | -0.013 | 0.008 | -0.068
15 | WDR7 (UniProt Q9Y4E6) | 0.025 | 0.024 | -0.029 | -0.096 | 0.042 | -0.009 | -0.003 | 0.08 | 0.065 | -0.075
16 | TSEN2 (UniProt Q8NCE0) | -0.198 | 0.052 | 0.014 | 0 | 0.049 | -0.127 | -0.048 | 0.056 | -0.057 | -0.074
17 | TOM1L1 (UniProt O75674) | -0.001 | 0.08 | 0.184 | -0.059 | 0.102 | -0.342 (active) | -0.03 | 0.011 | -0.021 | -0.016
18 | UXT isoform 2 (UniProt Q9UBK9) | 0.063 | 0.056 | 0.184 | 0.006 | 0.017 | 0.255 | 0.021 | -0.034 | 0.017 | -0.035
19 | USP25 isoform 3 (UniProt Q9UHP3) | 0.042 | -0.003 | -0.017 | -0.062 | 0.05 | -0.024 | 0.036 | 0.021 | 0.007 | -0.025
20 | XPO6 (UniProt Q96QU8) | -0.033 | 0.177 | -0.277 | 0.031 | -0.001 | 0.104 | -0.011 | 0.027 | 0.179 | 0
21 | UGDH (UniProt O60701) | -0.106 | 0.079 | 0.041 | -0.161 | 0.061 | -0.064 | 0.046 | 0.049 | -0.106 | 0.165
22 | UBAP2L isoform 5 (UniProt Q14157) | -0.028 | 0.051 | -0.07 | -0.007 | 0.035 | 0.007 | -0.013 | 0.016 | -0.038 | 0.026
23 | TYW1 (UniProt Q9NV66) | 0.038 | 0.143 | 0.032 | 0.053 | 0.035 | -0.004 | 0.037 | 0.021 | 0.008 | 0.179
24 | UGGT1 (UniProt Q9NYU2) | 0.013 | 0 | 0.012 | 0.009 | -0.005 | 0.005 | 0.008 | 0.016 | 0.017 | 0.012
25 | TRAPPC11 (UniProt Q7Z392) | -0.004 | 0.008 | 0.051 | 0.075 | 0.043 | -0.047 | 0.021 | 0.1 | 0.028 | -0.079
26 | VTA1 (UniProt Q9NP79) | 0.032 | -0.049 | 0.056 | -0.019 | 0.019 | -0.127 | 0.004 | 0.057 | -0.021 | -0.014
27 | TRAM1 (UniProt Q15629) | 0.075 | -0.587 (active) | 0.017 | 0.014 | -0.003 | -0.47 (active) | -0.124 | 0.09 | -0.119 | -0.964 (active)
28 | VRK1 (UniProt Q99986) | 0.055 | -0.11 | 0.126 | 0.444 (active) | 0.168 | -0.067 | -0.096 | 0.161 | -0.075 | -0.077
29 | VPS51 (UniProt Q9UID3) | -0.009 | -0.096 | -0.003 | 0.05 | 0.006 | -0.04 | 0.033 | 0.079 | 0.008 | -0.115
30 | TMEM70 (UniProt Q9BUB7) | 0.025 | -0.096 | 0.035 | 0.002 | -0.016 | -0.08 | -0.016 | 0.087 | -0.017 | -0.243
